23 compounds from PubChem BioAssay (NCATS) can be followed below.

Structures are written as SMILES. Values joined by “and” are separate entries in the source; they are usually repeats but may differ in a detail not shown here. Equal values may be shown once. Inconclusive results are not listed. A number with no mark means an inactive call. Active and inactive are the calls of the source. Calls follow the shape of the dose curve; as a rule, active = well fitted curve in the direction sought with a large enough effect; inconclusive = small, poorly fitted or top-dose-only effect, or another doubt; inactive = no such curve, though single readings can be large; an effect the other way counts as inactive or inconclusive.

Assay [1] deals with Cellular tumor antigen p53 (Homo sapiens) (UniProt P04637). The assay can be described thus: Primary qHTS for small molecule compounds that upregulate eGFP-tagged delta133p53alpha (in N-terminal) cells. (AID 2060322). Also: nearly all actives have a fitted effect of over 75% in size. Also: potency is read from the fitted curve at half-maximal effect.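 As to activation: series mostly up to about 56 µM; 0% = DMSO vehicle and 100% = reference activator.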 The following applies: NCI-H358 eGFP-delta133p53alpha fluorescence, 24 h; activation: hits give high values. In a few lines:
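NCI-H358 cells pre-induced 24 h with 10 ng/ml doxycycline to express N-terminal eGFP-delta133p53alpha, then dosed 24 h at 37C without doxycycline; fixed, Hoechst-stained, GFP intensity by laser scanning cytometry, normalized to DMSO (0%) and 57.5 uM 5-azacytidine (100%).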
For orientation: Quantitative high-throughput screening tests each substance at several concentrations.

In assay [2] the target is Aldehyde dehydrogenase, mitochondrial (Homo sapiens) (UniProt P05091). In words: qHTS for Inhibitors of the Aldehyde Dehydrogenase Family (ALDH2) Primary screen (AID 2061308).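 Also: plate controls were vehicle for no effect and reference inhibitor for full effect; nearly all actives have a fitted effect of over 55% in size.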
Assay [3] addresses Retinaldehyde dehydrogenase 3 (Homo sapiens) (UniProt P47895). In words: qHTS for Inhibitors of the Aldehyde Dehydrogenase Family (ALDH1A3) Primary screen (AID 2061315).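 Also: plate controls were DMSO vehicle for no effect and reference inhibitor for full effect.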
Assay [4] shares this target. The assay can be described thus: qHTS for Inhibitors of the Aldehyde Dehydrogenase Family (ALDH1A3) Validation screen (AID 2061312). Also: % is scaled to controls: 0 for no effect and ±100 for the full control effect; nearly all actives have a fitted effect of over 45% in size.
Assay [5] can be described thus: BET inhibitor-based combinations targeting novel dependencies in MECOM-rearranged (r) AML: MV-4-11 cell line (AID 2202233). Also: nearly all actives have a fitted effect of over 45% in size. Also: potency is read from the fitted curve at half-maximal effect. In a few lines: (§1)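 Activity is given as area under the curve and as Z-AUC, mean-centred within each cell line. It comes from 11-point dose curves normalized to DMSO and empty wells. CellTiter-Glo luminescence was read after 48 hr drug exposure of 500 cells/well.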

Assay [6] in a line: BET inhibitor-based combinations targeting novel dependencies in MECOM-rearranged (r) AML: AML-191 cell line (AID 2202236; also: nearly all actives have a fitted effect of over 35% in size; also: potency is read from the fitted curve at half-maximal effect). In a few lines:
(§2)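 Cells were plated at 500 per well and exposed to an 11-point dose series of each drug for 48 hr. Viability was measured by CellTiter-Glo luminescence, normalized to DMSO and empty-well controls, and summarized as AUC and per-cell-line Z-AUC.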

A short description of assay [7]: BET inhibitor-based combinations targeting novel dependencies in MECOM-rearranged (r) AML: SET-2 cell line (AID 2202231). Also: nearly all actives have a fitted effect of over 35% in size. Also: potency is read from the fitted curve at half-maximal effect.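 As to viability: plate controls were DMSO treated cells for no effect and wells without cells for full effect.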 The following applies: SET-2 AML cells viability, CellTiter-Glo luminescence, 48 h; viability: hits give low values, concentration not given here. In a few lines:
as §2
In general terms: Cellular ATP, detected with luciferase, serves as a proxy for viable cell number.

Assay [8] is described as follows: BET inhibitor-based combinations targeting novel dependencies in MECOM-rearranged (r) AML: OCI-AML3 cell line (AID 2202232). Also: nearly all actives have a fitted effect of over 35% in size. Also: potency is read from the fitted curve at half-maximal effect. The settings on record: Potency: OCI-AML3 viability. In a few lines:
as §2

A short description of assay [9]: BET inhibitor-based combinations targeting novel dependencies in MECOM-rearranged (r) AML: HNT-34 cell line (AID 2202234). Also: nearly all actives have a fitted effect of over 35% in size. Also: potency is read from the fitted curve at half-maximal effect. In a few lines:
as §1

A short description of assay [10]: BET inhibitor-based combinations targeting novel dependencies in MECOM-rearranged (r) AML: UCSD-AML1 cell line (AID 2202235).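 Also: series mostly up to about 46 µM; plate controls were DMSO vehicle wells for no effect and blank wells for full effect; nearly all actives have a fitted effect of over 40% in size.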 The procedure, abridged:
as §1

Assay [11] in a line: BET inhibitor-based combinations targeting novel dependencies in MECOM-rearranged (r) AML: AML-194 cell line (AID 2202237; also: nearly all actives have a fitted effect of over 40% in size; also: potency is read from the fitted curve at half-maximal effect). In a few lines: as §2
Assay [12] concerns the target Retinaldehyde dehydrogenase 3 (Homo sapiens) (UniProt P47895). In words: qHTS for Inhibitors of the Aldehyde Dehydrogenase Family (ALDH1A3) Confirmatory screens (AID 2061311). Also: % is scaled to controls: 0 for no effect and ±100 for the full control effect; nearly all actives have a fitted effect of over 60% in size.
For assay [13], the target named is Aldehyde dehydrogenase 1A1 (Homo sapiens) (UniProt P00352). The assay can be described thus: qHTS for Inhibitors of the Aldehyde Dehydrogenase Family (ALDH1A1) Confirmatory screens (AID 2061316). Also: nearly all actives have a fitted effect of over 65% in size.

Chain of Cellular tumor antigen p53 (Homo sapiens) (P04637 whole entry, looked up): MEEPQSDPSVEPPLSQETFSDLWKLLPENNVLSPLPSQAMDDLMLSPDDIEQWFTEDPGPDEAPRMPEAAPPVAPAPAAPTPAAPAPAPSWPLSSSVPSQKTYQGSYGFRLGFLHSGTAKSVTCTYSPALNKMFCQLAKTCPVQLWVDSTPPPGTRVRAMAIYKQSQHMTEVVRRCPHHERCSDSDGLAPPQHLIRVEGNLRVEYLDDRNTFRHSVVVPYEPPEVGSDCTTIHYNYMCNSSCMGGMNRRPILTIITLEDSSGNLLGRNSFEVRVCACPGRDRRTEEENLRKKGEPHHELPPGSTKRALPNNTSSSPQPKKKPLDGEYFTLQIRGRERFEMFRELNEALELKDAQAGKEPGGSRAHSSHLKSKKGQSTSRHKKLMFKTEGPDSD

As for `CC(C)=C1CC[C@]23CO[C@H](C2)[C@@](O)(C(=O)O)CCC13` (some centres undefined), in assay [1], the activation was -4.58%. Besides, the Potency entry in [2] and in [3] was “inactive” in each case.

Regarding `O=C1N[C@@H](Cc2ccccc2)CN2CCCC[C@@H]12`, the activation in assay [1] was -9.16%. In addition, the Potency entry in assay [2] and in [3] was “inactive” in each case.

As for `COC1CC(OC2CCC3(C)C(=CCC4C3CCC3(C)C(C(C)OC5OC(COC6OC(CO)C(O)C(O)C6O)C(O)C(O)C5O)CCC43O)C2)OC(C)C1OC1OC(C)C(O)C(OC)C1O` (centres undefined), the activation in assay [1] is 5.34%. The Potency entry in assay [2] and in [3] was “inactive” each time.

Take `FC(F)(F)c1ccc(N2CCNCC2)nc1Cl`: in [1], the activation is -26.3%. The Potency entry in [4] and in assay [3] was “inactive” each time.

For the compound `CC1CCCCCC(=O)c2c(O)cc(O)cc2CC(=O)O1` (centres undefined), in [1], the activation was -18.3%. The Potency result in assay [2] and in [3] was “inactive” in each case.

Take `C[C@@H]1CCC2[C@@H](C)C(=O)OC3O[C@@]4(C)CCC1[C@]32OO4` (some centres undefined): in assay [1], the activation was 37.5%. Also, the Potency entry in assay [2] and in [3] was “inactive” each time.

In the case of `C[C@]12CC[C@H]3[C@@H](CCC4=C/C(=N/OCC(=O)O)CC[C@@]43C)[C@@H]1CC[C@@H]2O`, the activation in [1] was 13.7%. For the same compound, the Potency entry in assay [2] and in assay [3] was “inactive” each time.

For the compound `COc1ccsc1CNCC[C@@]1(c2ccccn2)CCOC2(CCCC2)C1`, in assay [1], the activation was -0.333%. Also, the Potency result in [2] and in assay [3] was “inactive” each time.

`Cc1cc(SCc2sc(-c3ccc(C(F)(F)F)c(F)c3)nc2C)ccc1OCC(=O)O`: the activation in assay [1] is -16% and 31%. Besides, the Potency result in [2], in [3] and in [6] was “inactive” throughout. Besides, in [5], the Potency was 18600 nM (active).

For `Oc1ccc2c3c1O[C@H]1[C@H](N(CCCl)CCCl)CC[C@@]4(O)[C@@H](C2)N(CC2CC2)CC[C@]314`, the activation in assay [1] is -14.3%. Further, the activity change, negative = inhibition was -5.73% [at 11.2 µM] in assay [2] and -18.8% [at 11.2 µM] in assay [3].

In the case of `C/C=C(/C)C(=O)O[C@H]1C(C)=C2[C@H]([C@@H]1OC(=O)CCCCCCC)[C@@](C)(OC(C)=O)C[C@H](OC(=O)CCC)[C@@]1(O)[C@H]2OC(=O)[C@@]1(C)O`, the Potency in assay [1] is 33800 nM (active); in assay [7] it was 263 nM (active); in assay [8], 662 nM (active); in [5], 166 nM (active); in [9] it was 52.5 nM (active); in assay [6], 417 nM (active). Besides, the Potency result in assay [2] and in [3] was “inactive” each time.

For orientation: viability means a read-out of living cells in per cent, often relative to untreated cells. With `Cc1ccccc1-n1c(Cn2cnc3c(N)ncnc32)nc2cccc(C)c2c1=O`, the activation in assay [1] was 46.4% and -16.1%. Moreover, the Potency entry in assay [2], in [3], in assay [10], in assay [6] and in assay [11] was “inactive” in each case. In [7], the viability is 110%. Also, the results for the Potency in assay [8] and in assay [5] were 2950 nM (active) and 1480 nM (active), respectively.

Regarding `CN(C)[C@@H]1C(=O)C(C(N)=O)=C(O)[C@@]2(O)C(=O)C3=C(O)c4c(O)ccc(Cl)c4[C@@](C)(O)C3C[C@@H]12` (some centres undefined), the Potency in [1] is 23900 nM (active). Further, the Potency entry in assay [12], in [3] and in assay [13] was “inactive” throughout.

On to `CCCCOC(=O)c1ccnc2cc(C(OCCN3CCCCC3)c3ccccc3Cl)sc12` (centres undefined), for which the activation in assay [1] is 25.7%. The Potency result in assay [2] and in assay [3] was “inactive” in each case.

`C=C(C)[C@@H]1[C@H]2OC(=O)[C@H]1[C@]1(O)C[C@H]3O[C@]34C(=O)O[C@H]2[C@]14C`: in assay [1], the activation was 4.33%. Further, the Potency result in assay [2] and in [3] was “inactive” throughout.

As to `C=C(CO)C(=O)O[C@H]1C/C(C)=C/CC/C(CO)=C/[C@H]2OC(=O)C(=C)[C@H]12`, the activation in assay [1] is -16.8%. Besides, the Potency result in assay [2] and in [3] was “inactive” throughout.

In the case of `COc1ccc(N(C(=O)Oc2c(C)cccc2C)c2ccnc(Nc3ccc(N4CCN(C)CC4)cc3)n2)c(OC)c1`, the activation in assay [1] is -14.2%. For the same compound, the Potency result in assay [2], in assay [3], in assay [10] and in assay [11] was “inactive” throughout. In addition, the Potency in assay [8] is 5900 nM (active); in assay [6], 2630 nM (active).

`COc1cc(C)[nH]c(=O)c1CNC(=O)c1c(C)n([C@H](C)C2CCOCC2)c2ccccc12`: the activation in [1] was -8.11%. In addition, the Potency entry in [2], in assay [3], in assay [8], in assay [5], in [9] and in assay [10] was “inactive” throughout. In assay [6], the Potency result is “inactive”. Besides, in assay [7], the viability was 113%.

For the compound `CN1C(=O)c2ccccc2NC(=O)[C@]12O[C@@H]2c1ccccc1`, the activation in [1] is -0.763%. Moreover, the Potency result in assay [2] and in [3] was “inactive” each time.

`CC1=CC2/C=C(\C)CCCC(O)/C=C/C(=O)OC23C(=O)NC(CC(C)C)C3C1C` (centres undefined): the activation in [1] is 1.79%. Besides, the Potency result in [2] and in assay [3] was “inactive” throughout.

As for `CCOC(=O)Nc1ccc(NCc2ccc(F)cc2)cc1N`, in assay [1], the activation was -10.3% and -0.955%. Moreover, the Potency result in assay [2], in [8], in [5], in [9] and in assay [10] was “inactive” throughout. The viability in assay [7] is 102%.

As to `CCCC[N+]1(C)[C@@H]2CC(OC(=O)[C@H](CO)c3ccccc3)C[C@H]1[C@@H]1O[C@@H]12` (some centres undefined), the activation in assay [1] is -28.8% and -9.82%. Moreover, the Potency result in [2] and in assay [3] was “inactive” each time.

Turning to `CN[C@@H]1C[C@H]2O[C@@](C)([C@@H]1OC)n1c3ccccc3c3c4c(c5c6ccccc6n2c5c31)C(=O)NC4`, the figures for the Potency in assay [1], in assay [8] and in assay [11] were 426 nM (active), 83.3 nM (active) and 33.2 nM (active), respectively. For the same compound, the Potency result in assay [2] and in [3] was “inactive” throughout.
